Reference: PubChem BioAssay (EPA / NIEHS)
“And” between values parts separate entries of the source, which are not always exact repeats. Identical values can stand only once. The source holds several records for some structures; these can differ, active in one and inactive in another. The source made the active and inactive calls. How the source made its calls: active means hit-call score of the fitted dose curve at least 0.9, where 1 is the maximum; inactive means score below 0.9.

read-out: Monocyte Chemoattractant Protein-1 (MCP1), CCL2 (gene 6347); assay: BSK_SAg_MCP1: BioMAP Diversity Plus: SAg Assay for Monocyte Chemoattractant Protein-1 (MCP1) Biomarker Activity (AID 2283090); settings: primary human HUVEC with PBMC; actives raise or lower the signal
Description: BSK_SAg is a cell-based, multiplexed-readout assay that uses umbilical vein endothelium and peripheral blood mononuclear cells, a human vascular primary cell co-culture, with measurements taken at 24 hours after chemical dosing in a 96-well plate.BSK_SAg_MCP1 is an assay component measured in the BSK_SAg assay. It measures MCP-1 antibody related to regulation of gene expression using ELISA technology.Data from the assay component BSK_SAg_MCP1 was analyzed into 1 assay endpoint. This assay endpoint, BSK_SAg_MCP1, was analyzed with bidirectional fitting relative to DMSO as the negative control and baseline of activity. Using a type of binding reporter, gain or loss-of-signal activity can be used to understand changes in the signaling as they relate to the gene CCL2. Furthermore, this assay endpoint can be referred to as a primary readout, because this assay has produced multiple assay endpoints where this one serves a signaling function. To generalize the intended target to other relatable targets, this assay endpoint is annotated to the cytokine intended target family, where the subfamily is chemotactic factor.
The levels of cell surface (or secreted, indicated by the prefix "s") biomarker endpoints were measured by ELISA. Overt cytotoxicity to cells in confluent adherent cultures (all systems other than the BT system) was assessed by measuring total protein levels using sulforhodamine B (SRB) staining in parallel cultures at the time of biomarker measurements, indicated as SRB endpoints. For proliferation assays for adherent cell types, individual cell types are cultured at sub-confluence and relative cell numbers quantified by SRB staining at time points optimized for each system (48 h: 3C and CASM3C systems; 72 h: BT and HDF3CGF systems; 96 h: SAg system). SRB was performed by staining cells with 0.1% SRB after fixation with 10% TCA and reading wells at 560 nm.Viability and proliferation of PBMC (T cells) was quantified by Alamar Blue reduction for the SAg and BT systems. For PBMC viability (referred to as PBMC Cytotoxicity within the assay endpoint names), cells were plated (75,000/well in a 96-well plate) and then chemical samples added for 1 h before addition of activators, SEB and TSST-1 (20 ng/mL final concentration each). Cells were incubated for 90 h. Then, Alamar Blue (20 uL/well) (Invitrogen, Cat DAL1100) was added for 6 h, and the plates were read with a fluorescence microplate reader at 546/580 nm (excitation/emission). For PBMC proliferation, cells were plated and activated as above but incubated for only 16 h prior to addition of Alamar Blue. Plates were read after 6 h.

outcome, inactive:
O=C(c1ccccc1)c1ccccc1, CCCCC(CC)C(=O)OCCOCCOCCOCCOC(=O)C(CC)CCCC (stereo not given), CCCCCCCCCCCCOS(=O)(=O)O, Cc1ccc(N=Nc2c(O)ccc3ccccc23)c(C)c1, COc1cc(OC)nc(NC(=O)NS(=O)(=O)Nc2ccccc2C(=O)N(C)C)n1, O=C1c2ccc(O)c(O)c2C(=O)c2c(O)ccc(O)c21, CC(=O)Nc1ccc(O)cc1, O=P(O)(O)CCC(F)(F)C(F)(F)C(F)(F)C(F)(F)C(F)(F)C(F)(F)C(F)(F)C(F)(F)F, COC1=CC(=O)C[C@@H](C)[C@]12Oc1c(Cl)c(OC)cc(OC)c1C2=O, O=S(=O)(O)C(F)(F)C(F)(F)C(F)(F)C(F)(F)C(F)(F)C(F)(F)C(F)(F)C(F)(F)C(F)(F)C(F)(F)F, N=C(N)c1ccc(OCCCCCOc2ccc(C(=N)N)cc2)cc1, OCC(CO)(CBr)CBr, Clc1ccc(Nc2nnc(Cc3ccncc3)c3ccccc23)cc1, CN(CCO)S(=O)(=O)C(F)(F)C(F)(F)C(F)(F)C(F)(F)C(F)(F)C(F)(F)C(F)(F)C(F)(F)F, CS(=O)(=O)c1ccc([C@@H](CC2CCCC2)C(=O)Nc2cnccn2)cc1Cl, CCCCCCCCCCCC, O=C(O)CCC(F)(F)C(F)(F)C(F)(F)C(F)(F)C(F)(F)F, CC[N+](CC)(CC)Cc1ccccc1, OCC(F)(F)C(F)(F)C(F)(F)C(F)(F)C(F)(F)C(F)(F)C(F)(F)C(F)(F)C(F)(F)C(F)(F)C(F)(F)F, CCCCC(CC)C(=O)O (stereo not given), O=C1NS(=O)(=O)c2ccccc21, CCOC(=O)CN[C@@H](C(=O)N1CC[C@H]1C(=O)NCc1ccc(/C(N)=N/O)cc1)C1CCCCC1, CCC(C)c1ccccc1O (stereo not given), Cc1cccc2c1ccc1ccccc12, CCCCC=O, O=C(NCc1ncc(C(F)(F)F)cc1Cl)c1c(Cl)cccc1Cl, O=P(O)(O)CCC(F)(F)C(F)(F)C(F)(F)C(F)(F)C(F)(F)C(F)(F)F, COCN(COC)c1nc(N(COC)COC)nc(N(COC)COC)n1, C[C@]12CC[C@@H]3c4ccc(O)cc4CC[C@H]3[C@@H]1C[C@@H](O)[C@@H]2O, C=CC(C)(CCC=C(C)C)OC(C)=O (stereo not given), Cc1ccc(C(=O)c2ccccc2)cc1

AC50, active:
Oc1c(Cl)cc(Cl)cc1Sc1cc(Cl)cc(Cl)c1O 8.87 µM and 5.21 µM, C=CC(=C)CC/C=C(\C)CCC=C(C)C 0.042 µM, CCCCc1oc2ccccc2c1C(=O)c1cc(I)c(OCCN(CC)CC)c(I)c1 20.5 µM, CCCCCc1ccc(O)cc1 27.5 µM, O=S(=O)(O)C(F)(F)C(F)(F)C(F)(F)C(F)(F)C(F)(F)C(F)(F)C(F)(F)C(F)(F)C(F)(F)C(F)(F)F 8.67 µM, O=C(CC(=O)C(F)(F)C(F)(F)C(F)(F)F)c1cccs1 37.4 µM and 41.6 µM, Cc1[nH]nc2c1N=C(c1ccccc1Cl)c1cc([N+](=O)[O-])ccc1N2 3.44 µM, OCCN1CN(CCO)CN(CCO)C1 20 µM, O=C(O)C(F)(F)OC(F)(F)C(F)(F)OC(F)(F)C(F)(F)OC(F)(F)C(F)(F)C(F)(F)C(F)(F)F 48.8 µM and 47.2 µM
